# CYP2C9 act: increases human cytochrome P450 2C9 activity. 1.4% of 96,000 active. AID 1024. P11712. recombinant CYP2C9, luciferin-H conversion, luminescence; active compounds read high; factor 1 = untreated enzyme, 0 = blocked. activation factor at 5 µM;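 active = activation factor of 2 or more for CYP2C9 at a 5 µM dose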;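 note: 0 = sulfaphenazole-blocked wells and 1 = vehicle-only wells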
# PTK2B oligo ant: Pyk2 (human) oligomerization antagonism; z-score (the deposit names both 25 µM and 10 µM); 0.83% of 99,000 active; Q293 cells, Pyk2 FERM NanoBiT luminescence; active compounds read low; AID 1347419; Q14289;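 active = Z-score of -3 or lower, scaled per plate to the spread of control and sample wells; inactive = z-score above -3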;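 note: negative z-score means lost luminescence so less FERM oligomerization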
# Target sequence (Q14289 whole entry, looked up): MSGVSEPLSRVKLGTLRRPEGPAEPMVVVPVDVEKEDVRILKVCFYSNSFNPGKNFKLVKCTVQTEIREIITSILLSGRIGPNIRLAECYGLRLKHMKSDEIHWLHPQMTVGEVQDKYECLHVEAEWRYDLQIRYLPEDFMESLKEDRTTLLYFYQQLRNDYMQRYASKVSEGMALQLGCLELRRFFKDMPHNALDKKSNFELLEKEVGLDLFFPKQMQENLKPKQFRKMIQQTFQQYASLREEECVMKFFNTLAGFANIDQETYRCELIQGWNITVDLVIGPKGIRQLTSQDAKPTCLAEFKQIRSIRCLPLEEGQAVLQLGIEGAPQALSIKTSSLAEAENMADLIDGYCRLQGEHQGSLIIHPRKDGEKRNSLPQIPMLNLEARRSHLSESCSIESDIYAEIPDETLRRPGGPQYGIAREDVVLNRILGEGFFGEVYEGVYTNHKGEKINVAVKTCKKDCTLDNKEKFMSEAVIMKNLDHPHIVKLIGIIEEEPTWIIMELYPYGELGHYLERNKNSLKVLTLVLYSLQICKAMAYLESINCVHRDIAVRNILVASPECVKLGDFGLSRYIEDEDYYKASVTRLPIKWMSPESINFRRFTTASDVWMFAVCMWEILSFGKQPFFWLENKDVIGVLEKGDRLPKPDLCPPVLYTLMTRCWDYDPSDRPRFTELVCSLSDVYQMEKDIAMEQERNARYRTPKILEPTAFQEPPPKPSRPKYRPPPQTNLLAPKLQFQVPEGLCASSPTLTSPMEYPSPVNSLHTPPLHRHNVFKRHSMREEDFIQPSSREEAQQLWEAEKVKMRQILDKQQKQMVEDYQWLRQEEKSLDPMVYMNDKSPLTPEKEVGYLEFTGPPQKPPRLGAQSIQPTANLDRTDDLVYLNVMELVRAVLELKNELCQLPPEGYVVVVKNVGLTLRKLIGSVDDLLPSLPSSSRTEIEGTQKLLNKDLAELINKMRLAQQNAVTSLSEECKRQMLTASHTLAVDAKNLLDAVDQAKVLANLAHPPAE
# CYP2C19 inhib: inhibitors of human CYP2C19; AID 778; P33261; CYP2C19 Supersomes, luciferin-H EGE luminescence, 30 min; inhibition, % at 5 µM; 21% of 96,000 active;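 active = CYP2C19 inhibition above a set limit at 5 µM in the primary screen, cut at about 50% in these data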;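 note: plate controls were negative control wells for no effect and 2.5 mM tranylcypromine positive control for full effect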
# CYP2C19 activ: cytochrome P450 2C19 (human) activation; P33261; recombinant CYP2C19, luciferin-H EGE luminescence; active compounds read high; 0 = fully inhibited enzyme, 1 = untreated enzyme; activation factor at 5 µM; 96,000 tested, under 10 active;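 active = activation factor of at least 2 at 5 µM in the primary screen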;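 note: 0 = wells with 2.5 mM tranylcypromine and 1 = vehicle-only wells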
# CYP2C9 inh: blocks human cytochrome P450 2C9. P11712. CYP2C9 Supersomes, luciferin-H conversion, luminescence. inhibition, % at 5 µM. 20% of 96,000 active. AID 777;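 active = blocking of liver enzyme CYP2C9 beyond about 50% at 5 µM, limit read from the data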
# Starred values were filed as active, the others as inactive; x = no result given. Rows were chosen to be rich in hits. Some 28% of all compounds tested hit in one or more screens of this group.
SMILES,CYP2C9 act,PTK2B oligo ant,CYP2C19 inhib,CYP2C19 activ,CYP2C9 inh
Cc1nc(N)sc1N=Nc1ccc(Br)cc1,0.6,-0.62,33,0.7,37
COc1ccc(C2C(C(=O)Nc3cccnc3)=C(C)Nc3nc(-c4ccco4)nn32)cc1 (stereo not drawn),0.7,x,-9,1.1,29
N#Cc1c(-c2ccccc2)cc(-c2ccco2)c(C#N)c1N,0.8,x,31,0.7,24
Cc1nc(N[C@@H](Cc2ccccc2)C(=O)O)c2oc3ccccc3c2n1,0.9,0.61,19,0.8,10
COc1ccc(N2CCN(c3oc(-c4ccccc4OC)nc3C#N)CC2)cc1,1,-0.8,19,0.8,1
O=C(NC1CCCCCC1)c1ccc(S(=O)(=O)NCc2ccco2)cc1,0.9,-0.26,-2,1,10
COC(=O)c1c(-c2ccc(OC)c(OC)c2)csc1N,0.5,1.2,60*,0.4,46
O=c1[nH]c(Cn2nnc(-c3ccccc3)n2)nc2scc(-c3ccccc3)c12,0.2,0.1,35,0.7,82*
c1ccc(-n2nc3c(ccc4cnnc43)[nH]2)cc1,0.4,-1.8,32,0.7,60*
CC(C)(C)c1ccc(Cn2nnc3c(=O)[nH]c(C4CCCN(C(=O)Cc5cccs5)C4)nc32)cc1 (stereo not drawn),0.4,-1.3,28,0.7,57*
CCOC(=O)c1cnc2nc(COc3ccccc3)[nH]n2c1=O,0.7,2.2,6,0.9,26
CCCc1cc(-c2nc(N)ncc2-c2ccc3c(c2)OCCCO3)c(O)cc1OC,0.3,-3.1*,42,0.6,68*
Cc1cc(N2CCCCC2)n2ncc(-c3ccccc3)c2n1,1.5,-0.33,-10,1.1,-46
O=C1CC(C2CCCO2)C(=O)N1c1ccccc1 (stereo not drawn),x,-0.73,x,x,x
COc1cccc2sc(N(CCCN(C)C)C(=O)c3sc4ccccc4c3Cl)nc12,x,-0.49,x,x,x
CCN(Cc1ccccc1)C(=O)CSc1nc(C)cc(C)c1C#N,1.6,x,62*,0.4,-60
COC(=O)c1ccccc1NC(=O)CN(CCc1ccccc1)S(C)(=O)=O,0.9,0.03,52*,0.5,7
C=CCn1c(N)cc(=O)nc1SC(C)C(=O)Nc1cccc2ccccc12 (stereo not drawn),x,0.5,x,x,x
Cc1cc2nc(-c3ccc(SCC(=O)N4CCN(C(=O)c5ccco5)CC4)nc3)[nH]c2cc1C,0.2,-0.23,72*,0.3,84*
C=CCn1c(SCC(=O)NCc2ccc3c(c2)OCO3)nc2scc(-c3ccc(F)cc3)c2c1=O,1,-0.04,-12,1.1,0
COc1cc(SC)ccc1C(=O)NCCOc1ccc(C)c(C)c1,x,-0.61,x,x,x
Cc1cc2n(c1)CCn1c(C)ccc1-2,0.3,x,-5,1.1,70*
O=C(Oc1nsnc1N1CCCCC1)N1CCOCC1,x,1.2,x,x,x
O=C(NNC(=S)NC(=O)c1ccccc1[N+](=O)[O-])c1ccccc1[N+](=O)[O-],0.6,-0.76,-4,1,40
CCOC(=O)N1CCC(N2Cc3cccc(C(=O)N4CCN(C5CCCCC5)CC4)c3C2=O)CC1,0.2,x,40,0.6,78*
SMILES,CYP2C9 act,PTK2B oligo ant,CYP2C19 inhib,CYP2C19 activ,CYP2C9 inh
COC(=O)c1ccc(C(=O)OC)c(NC(=O)CSc2cccc[n+]2[O-])c1,1,0.3,-15,1.1,-3
CCn1nc(C(=O)N[C@@H](CCSC)c2nc3ccccc3[nH]2)c2ccccc2c1=O,0,-0.21,64*,0.4,96*
Nc1nnnn1/N=C/c1cccc(OCc2ccccc2Cl)c1,x,0.82,x,x,x
Nc1nc(CN2CCN(c3ccccn3)CC2)nc(Nc2ccc(Cl)cc2)n1,0.3,0.84,46,0.5,68*
CCc1cc2c(SCC(=O)C(C#N)=C3N(C)c4ccccc4N3C)ncnc2s1,0.4,0.35,40,0.6,62*
O=C(NCCN1CCCC1)C1CC(=O)N(C2CCCCC2)C1 (stereo not drawn),1,-0.18,24,0.8,4
Cc1ccc(SCc2[nH]nc3c2C(c2cccnc2)C(C#N)=C(N)O3)cc1 (stereo not drawn),0.2,-0.28,31,0.7,78*
COc1cc2c(C(=O)N3CCN(Cc4ccc5c(c4)OCO5)CC3)cn(C)c(=O)c2cc1OC,1,0.89,11,0.9,3
CCOC(=O)N1CCN(C(=O)c2ccc3nc(SCc4ccc(F)cc4)n(C)c3c2)CC1,0.3,0.97,49,0.5,65*
Cn1c(SCC(=O)N2CCCc3ccccc32)nnc1-c1ccco1,1,0.23,-6,1.1,-5
Cc1ccc(Oc2ccccc2/C=N/O)cc1,0.6,-0.36,82*,0.2,40
CC1(C)CN=C(NC2CCCCC2)S1,1.1,0.43,5,0.9,-7
CCn1c(SCc2nc3sc(C(=O)O)c(C)c3c(=O)[nH]2)nc2ccccc21,0.4,1.2,2,1,55*
CCN1CCN(c2ncc(C(=O)Nc3ccccc3C(=O)OC)c3ccccc23)CC1,0.4,-0.43,10,0.9,56*
CCCc1[nH][nH]c(=O)c1C(c1cccc(Cl)c1)C(C#N)C#N (stereo not drawn),0.3,-0.06,75*,0.3,75*
CC1CC(C)(C)N(C(=O)CSc2ccc(-c3ccc(F)cc3)nn2)c2ccccc21 (stereo not drawn),0.4,-0.28,49,0.5,58*
Cc1ccc(C(C2C(=O)CC(C)(C)CC2=O)C2C(=O)CC(C)(C)CC2=O)s1,1,-1.4,19,0.8,0
COc1cc(CC(=O)Nc2ncc(C)s2)cc(OC)c1OC,0.5,0.36,73*,0.3,54*
c1coc(C2Nc3ccccc3-c3nc4ccccc4n32)c1 (stereo not drawn),0.1,-1.5,80*,0.2,91*
Cc1cc(OCC(=O)NCCN2CCOCC2)ccc1Br,1.1,0.05,85*,0.2,-9
Cn1cccc1C(=O)C(=O)Nc1cccc(Cl)c1Cl,2*,0.46,28,0.7,-99
Cc1cccc2cc(/C=N/NC(=O)CN3CCOCC3)c(Cl)nc12,1.2,0.13,-8,1.1,-22
CCOC(=O)CSc1nnc(SCCN2C(=O)c3ccccc3C2=O)s1,0.2,1.1,42,0.6,83*
CCCC(C)C(=O)NCc1ccc2c(c1)OCO2 (stereo not drawn),0.7,1.6,32,0.7,28
CC(C)N(C(=O)CSc1nc2ccccc2n1-c1ccccc1)C(C)C,x,-0.79,51*,0.5,x
Cc1cccc(NC(=O)C2CCCN2C(=O)Oc2ccccc2)c1C (stereo not drawn),x,0.44,x,x,x

# Bioassay records as filed in PubChem.
